Data taken from PubChem BioAssay AID588343 (Broad Institute, 2011).
Screen size: about 1,200 compounds; about 650 (54%) were called active. Another 5% or so got no clear call; they are omitted.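 The calls were made as follows: active = signal-lowering curve whose fitted half-maximal concentration is at or below ten times the top valid dose tested; inconclusive = flat curve with 30 to 70% inhibition, or poor fit; inactive = signal increase, flat within 30%, or potency beyond limit.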 The set was probably picked from earlier hits. Only a sample is shown. Entries with a potency or affinity are not part of this list.

test: EBV LMP1 TES2 canonical NF-kB signalling blockers – cell-based, HEK293, luciferase, cherry-pick, dose response (AID 588343); conditions: HEK293 LMP1 TES2 NF-kB luciferase reporter, 16 h; series mostly up to 35 µM; activity change, negative = inhibition: at the top concentration;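 also: 0% = median of neutral control wells and -100% = MG132 positive control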

Row | SMILES | activity change, negative = inhibition
1 | Cc1cc(N)nc(=O)n1C1CC(O)C(CO)O1 (stereo not drawn) | 3.79% (inactive)
2 | O=C1CN(C(=O)c2ccc(F)c(S(=O)(=O)N3CCOCC3)c2)c2ccccc2N1 | 2.87% (inactive)
3 | COc1ccc(C(=O)OCC(=O)c2c[nH]c3ccccc23)cc1OC | 19.4% (inactive)
4 | O=C(O)c1cc(=O)c2c(OCC(O)COc3cccc4oc(C(=O)O)cc(=O)c34)cccc2o1 | -2.82% (inactive)
5 | Cc1ccc(NS(=O)(=O)c2ccc(NC(=O)C(C)Sc3ccc(Cl)cc3)cc2)c(C)c1 (stereo not drawn) | -1.07% (inactive)
6 | COc1ccc(CNC(=O)COC(=O)[C@@H]2CCCN2C(=O)c2cccs2)cc1 | 12.8% (inactive)
7 | O=[N+]([O-])c1ccc(Cl)c(S(=O)(=O)NCC2CCCO2)c1 (stereo not drawn) | -1.9% (inactive)
8 | CSc1ccc2c(c1)C(N1CCN(C)CC1)Cc1ccccc1S2 (stereo not drawn) | 26.9% (inactive)
9 | O=C(c1ccc(C#CC2(O)CCCCC2)cc1)N1CCN(C(c2ccccc2)c2ccccc2)CC1 | 12.4% (inactive)
10 | COCCNC(=O)NC12CC3(C)CC(C)(CC(C)(C3)C1)C2 | -9.45% (inactive)
11 | COc1cc(CC(=O)N(c2ccccc2)c2nc(C)cs2)cc(OC)c1OC | -10.2% (inactive)
12 | Clc1ccc(-c2ccnc(Oc3ccc4ccccc4c3)n2)cc1 | -0.802% (inactive)
13 | Cc1ccc(-c2cc(N)n3nc(-c4ccc(C)cc4)cc3n2)cc1 | -2.58% (inactive)
14 | COC(=O)c1ccccc1NC(=O)CC(=O)Nc1ccccc1C(=O)OC | -4.89% (inactive)
15 | Cc1nc(SCC(=O)c2cccc([N+](=O)[O-])c2)n[nH]1 | -9.98% (inactive)
16 | C[C@H](CO)N1C[C@H](C)[C@@H](CN(C)C(=O)NC2CCCCC2)Oc2c(NS(=O)(=O)c3cn(C)cn3)cccc2C1=O | -12.5% (inactive)
17 | NC1=NC(=O)NC1(c1ccccc1)c1ccccc1 | -6.22% (inactive)
18 | COc1cc2nc(N3CCN(C(=O)C4CCCO4)CC3)nc(N)c2cc1OC (stereo not drawn) | -3.99% (inactive)
19 | C[C@H](NC(=O)N1CCn2c1nc1ccccc12)C(=O)NCC1CCCO1 (stereo partly drawn) | -8.38% (inactive)
20 | CCOC(=O)OC(C)OC(=O)[C@@H]1N2C(=O)[C@@H](NC(=O)[C@H](N)c3ccccc3)[C@H]2SC1(C)C (stereo partly drawn) | 33.8% (inactive)
21 | CSc1oc(-c2ccc(F)cc2)nc1S(=O)(=O)c1ccc(F)cc1 | -11.4% (inactive)
22 | CC(NC(=O)CCOc1ccccc1)c1ccccc1 (stereo not drawn) | 18.7% (inactive)
23 | O=C(O)c1cn2c3c(ccc(Cl)c3c1=O)OCC2 | 48.2% (inactive)
24 | Oc1cccc(/C=N/NC(=S)NCCN2CCOCC2)c1O | 9.95% (inactive)
25 | CN(C)CCC(c1ccccc1)c1ccccn1 (stereo not drawn) | -3.57% (inactive)
26 | COC(=O)CN(c1ccccc1F)S(=O)(=O)c1ccc(C)cc1 | 1.91% (inactive)
27 | CC(=O)O[C@H]1CC[C@@]2(C)C(=CC[C@H]3[C@@H]4CC[C@H](C(C)=O)[C@@]4(C)CC[C@@H]32)C1 | 33% (inactive)
28 | CN(C)/C=C/C(=O)c1ccc2noc(-c3ccccc3)c2c1 | -14.1% (inactive)
